Active and inactive are the calls of the source.

Among the data in PubChem BioAssay are composite z-score and z-score values, retold here.

Test [1] is described as follows: binders of probe aFSTL3 on microarray, primary screen, stem cell growth factor project, biochemical, small-molecule microarray, fluorescence 635/667 (AID 1064).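 Further: measures binding of the biotinylated anti-FSTL3 antibody to printed compounds.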 To be noted: higher = more signal.
Test [2] is described as follows: binders from COS7 lysate, DM2A8 probe, primary screen, torsin A project, cell lysate, small-molecule microarray, fluorescence 635/667 (AID 1065). To be noted: higher = more signal, COS7 lysate expressing mutant human TOR1A.
Test [3] is described as follows: binders of probe aFGF2 on microarray, primary screen, stem cell growth factor project, biochemical, small-molecule microarray, fluorescence 635/667 (AID 1067).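 Further: measures binding of biotinylated aFGF2 protein to printed compounds on slides; z-score merges feature fluorescence and signal-to-noise across triplicate slides.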 To be noted: higher = more signal.
A short description of test [4]: binders of probe aFGF10 on microarray, primary screen, stem cell growth factor project, biochemical, small-molecule microarray, fluorescence 635/667 (AID 1071).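 Further: score merges 667 nm spot intensity and signal to noise from triplicate slides.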 To be noted: higher = more signal.
Test [5] addresses Neurogenic locus notch homolog protein 2 (Homo sapiens) (UniProt Q04721). Nature of the test: Notch2 binders on small-molecule microarrays, primary screen, biochemical, small-molecule microarray, 635 nm fluorescence, stem cell growth factors (AID 1073). To be noted: Notch2 binding, higher = more signal.
For test [6], the target named is Pro-neuregulin-1, membrane-bound isoform (Homo sapiens) (UniProt Q02297). Description: NRG1 binders on small-molecule microarrays, primary screen, psychiatric disease protein project, biochemical, small-molecule microarray, fluorescence 635/667 (AID 1075).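 Further: score combines 667 nm spot fluorescence with signal to noise.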 As to conditions: NRG1 binding, 635 nm fluorescence, higher = more signal.
Sequence of Pro-neuregulin-1, membrane-bound isoform (Homo sapiens) (Q02297 whole entry, looked up, the tested form may be a part, canonical isoform): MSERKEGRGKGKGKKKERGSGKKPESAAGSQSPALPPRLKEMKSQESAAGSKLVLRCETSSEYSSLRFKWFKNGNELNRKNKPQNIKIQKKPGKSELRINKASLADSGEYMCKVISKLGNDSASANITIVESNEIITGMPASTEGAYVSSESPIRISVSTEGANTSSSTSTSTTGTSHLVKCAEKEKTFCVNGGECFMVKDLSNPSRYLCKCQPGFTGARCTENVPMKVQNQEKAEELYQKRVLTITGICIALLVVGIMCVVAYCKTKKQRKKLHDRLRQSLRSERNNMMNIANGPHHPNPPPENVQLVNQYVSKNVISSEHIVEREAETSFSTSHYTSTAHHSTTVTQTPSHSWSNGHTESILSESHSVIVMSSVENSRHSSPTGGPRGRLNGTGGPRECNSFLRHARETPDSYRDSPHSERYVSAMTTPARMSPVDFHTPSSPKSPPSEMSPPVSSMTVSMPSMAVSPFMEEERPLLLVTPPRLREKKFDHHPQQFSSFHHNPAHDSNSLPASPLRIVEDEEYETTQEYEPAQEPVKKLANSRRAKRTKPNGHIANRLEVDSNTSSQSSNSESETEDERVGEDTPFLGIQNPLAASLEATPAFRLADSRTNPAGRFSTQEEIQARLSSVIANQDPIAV
Test [7] deals with Neuregulin-1 EGF-like domain. Description: binders of neuregulin-1 EGF-like domain, primary screen, biochemical, small-molecule microarray, 635 nm fluorescence (AID 1081).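 Further: binding of the protein to compounds printed on small-molecule microarray slides.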 As to conditions: small-molecule microarray binding, higher = more signal.
A short description of test [8]: FRG1 promoter luciferase signal modulators, primary screen, FRG1 inhibition for FSHD, cell-based, C2C12 myotubes, firefly/Renilla luciferase, luminescence (AID 1084). As to conditions: higher = more signal, called active from +8 up or from −8 down.
Test [9] can be described thus: binders of probe aFST on microarray, primary screen, stem cell growth factor project, biochemical, small-molecule microarray, fluorescence 635/667 (AID 1086).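 Further: score merges 667 nm fluorescence with signal-to-noise of each printed compound spot.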 As to conditions: higher = more signal.
Test [10] can be described thus: binders of probe aHhip on microarray, primary screen, stem cell growth factor project, biochemical, small-molecule microarray, fluorescence 635/667 (AID 1087).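 Further: score merges spot fluorescence at 667nm with spot signal to noise ratio.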 As to conditions: higher = more signal.

Sequence of Neurogenic locus notch homolog protein 2 (Homo sapiens) (Q04721 whole entry, looked up, canonical isoform): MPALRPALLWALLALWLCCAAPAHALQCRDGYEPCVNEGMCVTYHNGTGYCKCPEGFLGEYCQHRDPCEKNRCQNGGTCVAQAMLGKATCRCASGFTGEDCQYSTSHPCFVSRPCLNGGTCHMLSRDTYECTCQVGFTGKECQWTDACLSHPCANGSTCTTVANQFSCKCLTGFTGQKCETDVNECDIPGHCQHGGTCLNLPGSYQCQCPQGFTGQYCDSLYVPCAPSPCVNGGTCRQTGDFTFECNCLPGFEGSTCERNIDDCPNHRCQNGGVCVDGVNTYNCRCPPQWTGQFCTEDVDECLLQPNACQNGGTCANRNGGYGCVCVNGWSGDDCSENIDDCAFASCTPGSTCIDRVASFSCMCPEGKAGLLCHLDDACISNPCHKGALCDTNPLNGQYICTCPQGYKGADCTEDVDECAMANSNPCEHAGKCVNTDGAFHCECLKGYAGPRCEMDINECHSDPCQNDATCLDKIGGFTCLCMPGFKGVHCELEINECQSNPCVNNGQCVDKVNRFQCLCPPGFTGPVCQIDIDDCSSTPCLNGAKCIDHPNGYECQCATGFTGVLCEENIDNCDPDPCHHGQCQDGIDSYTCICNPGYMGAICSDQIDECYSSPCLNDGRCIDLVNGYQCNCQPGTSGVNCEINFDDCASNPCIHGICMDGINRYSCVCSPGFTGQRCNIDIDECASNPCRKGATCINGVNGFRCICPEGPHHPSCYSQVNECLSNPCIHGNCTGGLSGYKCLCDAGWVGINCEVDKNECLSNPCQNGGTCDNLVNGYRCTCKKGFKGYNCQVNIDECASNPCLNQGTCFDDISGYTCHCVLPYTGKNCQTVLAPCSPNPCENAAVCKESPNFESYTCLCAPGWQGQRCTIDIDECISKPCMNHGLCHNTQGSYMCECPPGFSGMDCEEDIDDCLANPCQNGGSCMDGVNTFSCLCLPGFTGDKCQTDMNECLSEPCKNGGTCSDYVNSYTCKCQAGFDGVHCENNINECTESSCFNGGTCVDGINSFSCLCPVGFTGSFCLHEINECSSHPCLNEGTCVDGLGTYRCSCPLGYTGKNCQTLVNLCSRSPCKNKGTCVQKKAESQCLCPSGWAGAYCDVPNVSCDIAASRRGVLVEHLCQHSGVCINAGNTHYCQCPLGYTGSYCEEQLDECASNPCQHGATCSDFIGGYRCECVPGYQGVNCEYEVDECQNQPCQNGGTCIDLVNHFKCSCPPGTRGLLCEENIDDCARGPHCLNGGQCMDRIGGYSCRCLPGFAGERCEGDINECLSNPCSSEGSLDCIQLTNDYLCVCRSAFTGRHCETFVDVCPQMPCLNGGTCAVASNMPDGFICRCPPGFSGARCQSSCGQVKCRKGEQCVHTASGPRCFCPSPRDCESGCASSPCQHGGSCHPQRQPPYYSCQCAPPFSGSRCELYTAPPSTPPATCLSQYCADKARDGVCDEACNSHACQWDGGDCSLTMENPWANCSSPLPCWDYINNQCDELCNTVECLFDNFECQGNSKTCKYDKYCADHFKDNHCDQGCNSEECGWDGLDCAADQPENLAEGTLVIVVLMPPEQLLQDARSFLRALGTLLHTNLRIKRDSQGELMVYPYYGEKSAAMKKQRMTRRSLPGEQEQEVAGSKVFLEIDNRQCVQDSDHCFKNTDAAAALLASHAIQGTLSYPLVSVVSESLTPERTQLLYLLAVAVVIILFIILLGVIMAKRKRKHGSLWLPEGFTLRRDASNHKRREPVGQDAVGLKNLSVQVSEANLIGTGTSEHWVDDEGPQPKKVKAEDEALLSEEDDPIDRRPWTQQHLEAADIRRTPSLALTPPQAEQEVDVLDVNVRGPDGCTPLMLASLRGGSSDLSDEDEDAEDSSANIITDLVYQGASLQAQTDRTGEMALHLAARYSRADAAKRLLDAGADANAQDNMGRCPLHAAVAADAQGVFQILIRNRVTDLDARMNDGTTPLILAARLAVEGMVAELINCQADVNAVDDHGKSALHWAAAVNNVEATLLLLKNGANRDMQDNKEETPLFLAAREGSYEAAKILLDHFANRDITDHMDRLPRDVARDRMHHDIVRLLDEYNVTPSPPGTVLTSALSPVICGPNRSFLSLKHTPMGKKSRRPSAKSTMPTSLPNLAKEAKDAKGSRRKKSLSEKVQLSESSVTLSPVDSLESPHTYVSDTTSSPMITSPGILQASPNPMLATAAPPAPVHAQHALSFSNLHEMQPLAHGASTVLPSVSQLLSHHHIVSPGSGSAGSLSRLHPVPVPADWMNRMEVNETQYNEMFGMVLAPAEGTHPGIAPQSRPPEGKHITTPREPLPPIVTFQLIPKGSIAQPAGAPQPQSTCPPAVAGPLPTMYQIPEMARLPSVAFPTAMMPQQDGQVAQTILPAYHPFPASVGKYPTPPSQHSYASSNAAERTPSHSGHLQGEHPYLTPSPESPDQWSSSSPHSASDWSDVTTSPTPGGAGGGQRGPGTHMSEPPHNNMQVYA

As to `C=CCNC(=O)[C@H]1[C@@H]2C(=O)O[C@@H](c3ccccc3)[C@@H](c3ccccc3)N2[C@@H](c2ccc(O)cc2)[C@]12C(=O)N(C(=O)OCCOC)c1ccc(C#CCC(C(=O)OC)C(=O)OC)cc12`, the composite z-score in test [1] is -0.114; in [2] it was 0.85; in [3] it was -0.0422; in test [4], 0.453; in [5] it was 0.719; in [6], 0.225. Besides, the composite z-score in test [7] was 1.21; in test [9], 0.376; in test [10], -0.162. The z-score in test [8] is 0.172 (inactive).

Consider `C=CCNC(=O)[C@@H]1[C@H]2C(=O)O[C@H](c3ccccc3)[C@H](c3ccccc3)N2[C@H](c2ccc(O)cc2)[C@@]12C(=O)Nc1ccc(C#CCC(C(=O)OC)C(=O)OC)cc12`, for which the composite z-score in test [1] was -0.174; in test [2], 0.198; in test [3], -0.18; in test [4], 0.163; in test [5], 0.162; in test [6], 0.749. Further, the composite z-score came out at 0.95 in test [7], 0.249 in test [9] and 0.0623 in [10]. Also, the z-score in [8] is 1.03 (inactive).

For the molecule `COc1cc2c(cc1OC)CN(C(=O)[C@@H]1[C@H]3C(=O)O[C@H](c4ccccc4)[C@H](c4ccccc4)N3[C@H](c3ccc(O)cc3)[C@@]13C(=O)Nc1ccc(C#CCCO)cc13)CC2`, the composite z-score in [1] was -0.281; in test [2], 0.0865; in test [3] it was -0.0962; in [4], 0.658; in [5], 0.711; in test [6], 1.39. For the same molecule, the composite z-score in test [7] is 1.17; in test [9] it was 0.628; in [10], -0.201. Further, the z-score in test [8] is -0.101 (inactive).

As for `COCCOC(=O)N1C(=O)[C@@]2(c3cc(C#CCC(C(=O)OC)C(=O)OC)ccc31)[C@H](c1ccc(OCCO)cc1)N1[C@H](c3ccccc3)[C@H](c3ccccc3)OC(=O)[C@H]1[C@@H]2C(=O)Nc1nc2ccccc2s1`, the composite z-score in [1] is -0.0598; in test [2] it was 0.215; in test [3] it was -0.17; in test [4], 0.383; in [5] it was 1.22; in test [6] it was -0.0762. In addition, the composite z-score was 1.23 in test [7], 0.524 in test [9] and -0.148 in test [10]. Moreover, the z-score in test [8] was 4.65 (inactive).

`COC(=O)[C@@]1(Cc2ccc(OC)cc2)[C@H]2c3cc(C(=O)N4CCCC4)n(Cc4cc(C)n(C)n4)c3C[C@H]2CN1C(=O)c1ccccc1`: the composite z-score was found to be 0.404 in [1]; 0.0011 in test [2]; 0.37 in test [3]; 1.3 in test [4]; 1.76 in [5]; 2.16 in [6]. For the same molecule, the composite z-score is 1.33 in [7], 0.821 in [9] and 2.67 in test [10]. Also, in test [8], the z-score was 0.301 (inactive).

Consider `O=C1C2C=CC(C(O)C=Cc3ccc([N+](=O)[O-])cc3)N(Nc3ccccc3)C2C(=O)N1c1ccccc1` (stereo not given), for which the composite z-score in [1] was -0.134; in test [2], -0.0552; in [3], 0.183; in test [4] it was 0.995; in test [5] it was 1.59; in test [6] it was 1.7. For the same molecule, the composite z-score in test [7] is 0.967; in test [9] it was 1.22; in [10], -0.0237. Also, the z-score in test [8] is -0.028 (inactive).

In the case of `CN(C)CCCCNC(=O)[C@H]1C[C@H]2C(=O)N[C@@H](CCCC[N+](C)(C)C)C(=O)N2[C@H]1c1ccc(O)cc1`, the composite z-score in [1] is -0.334; in test [2] it was 0.755; in test [3], -0.136; in test [4], -0.556; in test [5], -0.661; in test [6], -0.506. Further, the composite z-score in [7] was 0.942; in test [9], -0.31; in test [10], -0.132. Also, the z-score in test [8] was 3.25 (inactive).

For `CC(C)CNC(=O)[C@@]1(C)c2ccccc2C(=O)N(Cc2cc(C(F)(F)F)cc(C(F)(F)F)c2)[C@H]1c1ccc(CO)cc1`, the composite z-score in test [1] is 0.0317; in test [2], 0.0213; in test [3], -0.178; in test [4] it was -0.278; in test [5], -0.474; in test [6], -0.12. Also, the composite z-score in test [7] was 0.492; in [9], -0.635; in [10], 0.0156. For the same molecule, the z-score in test [8] is -1.43 (inactive).

On to `COCCOC(=O)N1C(=O)[C@@]2(c3cc(C#Cc4ccc(OC)cc4)ccc31)[C@H](c1ccc(OCCO)cc1)N1[C@H](c3ccccc3)[C@H](c3ccccc3)OC(=O)[C@H]1[C@@H]2C(=O)Nc1nc2ccccc2s1`, for which the composite z-score in test [1] is -0.118; in [2] it was 0.247; in [3], -0.0262; in [4], 0.39; in test [5] it was 1.21; in [6] it was 0.864. In addition, the figures for the composite z-score in test [7], in test [9] and in test [10] were 0.718, -0.0352 and 0.0695, respectively. Besides, the z-score in test [8] is 2.99 (inactive).

As to `COC(=O)[C@@]1(Cc2ccccc2CN=[N+]=[N-])N=C(c2ccc(OCCCO)cc2)O[C@H]1c1ccccc1CN=[N+]=[N-]`, the composite z-score is 0.629 in [1]; -0.43 in test [2]; -0.0457 in test [3]; 0.0746 in test [4]; -0.733 in [5]; 0.846 in [6]. Moreover, the composite z-score in test [7] was 1.22; in [9], -0.574; in [10], -0.226. In test [8], the z-score is -1.23 (inactive).

With `COCCCNC(=O)[C@@]1(Sc2ccc(C)cc2)CC(=O)N(C(C)C)[C@@H]1c1ccc(CO)cc1I`, the composite z-score in [1] was 0.438; in test [2] it was -0.107; in test [3], 0.0854; in [4], 0.606; in test [5], -0.622; in test [6] it was 1.89. Also, the composite z-score is 1.25 in [7], -0.307 in test [9] and -0.0581 in test [10]. For the same molecule, the z-score in [8] is -1.2 (inactive).

As to `CC(C)OC(=O)CC(=O)CC(O)c1ccc([N+](=O)[O-])cc1` (stereo not given), the composite z-score in test [1] worked out at 0.231; in test [2] it was 0.219; in test [3], 0.0033; in test [4], 0.307; in [5], 0.795; in test [6], 0.0916. Also, the composite z-score in [7] was 0.438; in test [9], 0.0731; in test [10], -0.123. Besides, the z-score in [8] was 0.719 (inactive).

On to `COCCOC(=O)N1C(=O)[C@@]2(c3cc(C#CC4=CCCCC4)ccc31)[C@H](c1ccc(O)cc1)N1[C@H](c3ccccc3)[C@H](c3ccccc3)OC(=O)[C@H]1[C@@H]2C(=O)NC[C@H](O)c1ccccc1`, for which the composite z-score in test [1] is -0.217; in test [2] it was 0.167; in test [3], 0.0059; in test [4] it was 0.824; in test [5], 1.18; in test [6], 1.3. For the same molecule, the figures for the composite z-score in test [7], in [9] and in test [10] were 1.2, 0.443 and -0.174, respectively. The z-score in test [8] was 0.675 (inactive).

Take `CCOC(=O)C1=C[C@@H](C(C)(C)C)N(S(=O)(=O)c2ccc(C)cc2)[C@H]1c1ccccc1`: the composite z-score in test [1] stood at 0.401; in test [2], 0.685; in [3], 0.0524; in test [4] it was 0.69; in test [5], 1.63; in test [6], 0.4. Moreover, the composite z-score in test [7] amounted to 0.954; in test [9], 1.04; in test [10], 0.206. For the same molecule, the z-score in test [8] is -1.66 (inactive).

Take `CCCCNC(=O)c1ccc(C#C[Si](C(C)C)(C(C)C)C(C)C)c(OC(C)=O)c1`: the composite z-score in [1] is -0.294; in test [2] it was -0.189; in test [3], -0.108; in [4], 0.493; in test [5], 1.57; in test [6], 0.812. Further, the composite z-score in test [7] was 1.09; in test [9], 0.207; in test [10], 0.0722. In test [8], the z-score was -0.198 (inactive).

Regarding `CCCCC(=C=CC[C@H](O)c1ccc(OCCO)cc1)C[C@H](O)c1cc(Cl)cc(Cl)c1O`, the composite z-score in test [1] is -0.268; in [2] it was 0.092; in test [3], -0.186; in [4], 0.214; in test [5] it was 0.323; in test [6] it was 1.05. In addition, the composite z-score was 0.965 in test [7], 0.236 in [9] and -0.264 in test [10]. Also, the z-score in [8] is -2 (inactive).
